# Results taken from PubChem BioAssay (Tox21).
# Where “and” joins values, the source holds several entries; their conditions need not be identical. Identical values can stand only once. Results filed as inconclusive are left out. Where a call stands in place of a potency, no number is given. Calls of active or inactive are those of the source. Calls come from the whole dose curve; as a rule, active = well fitted curve in the direction sought with a large enough effect in the repeat runs; inconclusive = weak or mixed curves; inactive = no such curve, though single readings can be large; an effect the other way counts as inactive or inconclusive.
# Assays:
# [1] = target: Cytochrome P450 2C9 (Homo sapiens) (UniProt P11712); test: Cytochrome P450 Family 2 Subfamily C Member 9 (CYP2C9) small molecule antagonists: luciferase reporter qHTS assay (AID 1671198); conditions: P450-Glo CYP2C9 enzyme assay, luciferin luminescence; series mostly up to 115 µM; note: nearly all actives have a fitted effect of over 50% in size
# How it was run: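 Enzyme-substrate mix preincubated with compound 10 min at room temperature; reaction started with NADPH regeneration solution, 1 h 37C. Luminescent luciferin product read after 20 min detection reagent.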
# [2] = target: Cytochrome P450 1A2 (Homo sapiens) (UniProt P05177); test: Cytochrome P450 Family 1 Subfamily A Member 2 (CYP1A2) small molecule antagonists: luciferase reporter qHTS assay (AID 1671199); conditions: P450-Glo CYP1A2 enzyme, luciferin luminescence, 1 h; series mostly up to 115 µM; note: nearly all actives have a fitted effect of over 50% in size
# How it was run: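 P450-Glo CYP1A2, 1536-well qHTS: enzyme/proluciferin substrate + cpd (DMSO), 10 min RT; NADPH regen, 1 h RT; detection reagent, 20 min; luminescence, RLU.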
# [3] = target: Cytochrome P450 2C19 (Homo sapiens) (UniProt P33261); test: Cytochrome P450 Family 2 Subfamily C Member 19 (CYP2C19) small molecule antagonists: luciferase reporter qHTS assay (AID 1671197); conditions: P450-Glo CYP2C19 enzyme, luciferin luminescence, 1 h; series mostly up to 115 µM; note: nearly all actives have a fitted effect of over 65% in size
# How it was run: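 Quantitative high-throughput screen of the Tox21 library using CYP2C19 with proluciferin substrate. Reaction: NADPH regeneration, 37C, 1 h, after 10 min compound preincubation at room temperature. Readout: luminescence.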
# [4] = target: Voltage-gated inwardly rectifying potassium channel KCNH2 (Homo sapiens) (UniProt Q12809); test: Human Ether-a-go-go-Related Gene (hERG) channel small molecule antagonists: fluorescence cell-based qHTS assay (AID 1671200); conditions: hERG-U2OS cells, FluxOR thallium flux fluorescence; series mostly up to 76.8 µM; note: nearly all actives have a fitted effect of over 50% in size
# How it was run: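 Thallium flux as potassium surrogate: FluxOR II dye loaded 1 h at room temperature into hERG-expressing U2OS cells, then stimulus buffer added after 10 min. Kinetic 480 nm excitation/540 nm emission read, 2 min.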
# [5] = target: Cytochrome P450 3A4 (Homo sapiens) (UniProt P08684); test: Cytochrome P450 Family 3 Subfamily A Member 4 (CYP3A4) small molecule antagonists: luciferase reporter qHTS assay (AID 1671201); conditions: P450-Glo CYP3A4 enzyme, luciferin luminescence, 1 h; series mostly up to 115 µM; note: nearly all actives have a fitted effect of over 50% in size
# How it was run: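 Recombinant human CYP3A4 converts a proluciferin substrate to luciferin over 1 h at room temperature after NADPH regeneration solution is added (compound preincubated 10 min); detection reagent stops reaction, luminescence read 20 min later as relative units.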
# Potency is the fitted concentration of half-maximal effect.
# Chain of Voltage-gated inwardly rectifying potassium channel KCNH2 (Homo sapiens) (Q12809 whole entry, looked up): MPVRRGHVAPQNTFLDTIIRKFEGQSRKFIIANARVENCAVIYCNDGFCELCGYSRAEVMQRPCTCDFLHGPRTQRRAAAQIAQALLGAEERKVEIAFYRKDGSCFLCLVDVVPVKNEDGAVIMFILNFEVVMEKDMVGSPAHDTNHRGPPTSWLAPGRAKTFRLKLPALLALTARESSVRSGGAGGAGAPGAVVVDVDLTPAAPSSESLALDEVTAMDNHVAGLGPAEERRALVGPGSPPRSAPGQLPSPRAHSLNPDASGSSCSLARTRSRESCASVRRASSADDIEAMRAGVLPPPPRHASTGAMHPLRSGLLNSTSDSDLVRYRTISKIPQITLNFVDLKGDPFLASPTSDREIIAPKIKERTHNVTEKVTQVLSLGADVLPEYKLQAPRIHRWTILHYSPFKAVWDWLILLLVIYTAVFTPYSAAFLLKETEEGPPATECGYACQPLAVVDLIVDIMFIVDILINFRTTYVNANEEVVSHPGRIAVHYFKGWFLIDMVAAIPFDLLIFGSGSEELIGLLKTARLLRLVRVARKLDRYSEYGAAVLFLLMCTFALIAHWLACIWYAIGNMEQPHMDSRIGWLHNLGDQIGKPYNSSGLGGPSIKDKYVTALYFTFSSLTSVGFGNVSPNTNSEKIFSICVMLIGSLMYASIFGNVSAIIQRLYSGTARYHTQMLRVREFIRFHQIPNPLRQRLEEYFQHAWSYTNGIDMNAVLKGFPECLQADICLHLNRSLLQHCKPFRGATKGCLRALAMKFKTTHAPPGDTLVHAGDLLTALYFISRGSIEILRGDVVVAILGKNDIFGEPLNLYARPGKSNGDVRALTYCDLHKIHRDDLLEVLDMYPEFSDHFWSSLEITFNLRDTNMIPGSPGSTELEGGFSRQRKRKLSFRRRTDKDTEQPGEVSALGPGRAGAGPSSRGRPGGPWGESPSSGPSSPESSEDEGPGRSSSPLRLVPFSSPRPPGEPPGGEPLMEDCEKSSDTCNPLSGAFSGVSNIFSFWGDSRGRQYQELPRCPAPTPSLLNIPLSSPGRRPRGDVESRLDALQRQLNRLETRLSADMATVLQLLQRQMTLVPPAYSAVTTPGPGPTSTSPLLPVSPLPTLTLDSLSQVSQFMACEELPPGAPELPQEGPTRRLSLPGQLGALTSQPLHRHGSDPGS
# Chain of Cytochrome P450 2C9 (Homo sapiens) (P11712 whole entry, looked up): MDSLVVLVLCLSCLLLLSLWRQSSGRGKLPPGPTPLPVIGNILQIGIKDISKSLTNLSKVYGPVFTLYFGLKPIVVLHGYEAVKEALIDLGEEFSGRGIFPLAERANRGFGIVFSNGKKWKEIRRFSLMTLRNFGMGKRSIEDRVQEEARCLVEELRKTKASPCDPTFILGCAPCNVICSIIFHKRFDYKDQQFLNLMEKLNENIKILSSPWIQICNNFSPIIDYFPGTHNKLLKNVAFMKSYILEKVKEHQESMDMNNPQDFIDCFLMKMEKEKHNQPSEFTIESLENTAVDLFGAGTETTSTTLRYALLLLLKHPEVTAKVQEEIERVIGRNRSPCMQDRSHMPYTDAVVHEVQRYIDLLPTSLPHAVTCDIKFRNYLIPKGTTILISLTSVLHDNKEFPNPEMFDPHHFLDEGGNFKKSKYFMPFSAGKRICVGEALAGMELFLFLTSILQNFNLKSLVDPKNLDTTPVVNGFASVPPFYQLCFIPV
# Chain of Cytochrome P450 3A4 (Homo sapiens) (P08684 whole entry, looked up): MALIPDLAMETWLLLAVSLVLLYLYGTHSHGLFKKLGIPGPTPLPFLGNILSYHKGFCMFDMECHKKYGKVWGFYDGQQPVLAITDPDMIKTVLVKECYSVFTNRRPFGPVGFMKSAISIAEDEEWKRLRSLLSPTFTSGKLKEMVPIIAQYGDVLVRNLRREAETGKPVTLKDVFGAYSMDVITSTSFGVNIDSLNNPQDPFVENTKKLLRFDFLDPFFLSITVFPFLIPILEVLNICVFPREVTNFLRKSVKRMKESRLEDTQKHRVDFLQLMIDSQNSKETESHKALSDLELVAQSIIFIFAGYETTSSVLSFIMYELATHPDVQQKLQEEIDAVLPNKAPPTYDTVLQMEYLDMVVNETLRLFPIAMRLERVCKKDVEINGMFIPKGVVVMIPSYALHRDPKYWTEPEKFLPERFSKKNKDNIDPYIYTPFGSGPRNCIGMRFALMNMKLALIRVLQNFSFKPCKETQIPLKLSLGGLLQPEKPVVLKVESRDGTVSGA
# Chain of Cytochrome P450 2C19 (Homo sapiens) (P33261 whole entry, looked up): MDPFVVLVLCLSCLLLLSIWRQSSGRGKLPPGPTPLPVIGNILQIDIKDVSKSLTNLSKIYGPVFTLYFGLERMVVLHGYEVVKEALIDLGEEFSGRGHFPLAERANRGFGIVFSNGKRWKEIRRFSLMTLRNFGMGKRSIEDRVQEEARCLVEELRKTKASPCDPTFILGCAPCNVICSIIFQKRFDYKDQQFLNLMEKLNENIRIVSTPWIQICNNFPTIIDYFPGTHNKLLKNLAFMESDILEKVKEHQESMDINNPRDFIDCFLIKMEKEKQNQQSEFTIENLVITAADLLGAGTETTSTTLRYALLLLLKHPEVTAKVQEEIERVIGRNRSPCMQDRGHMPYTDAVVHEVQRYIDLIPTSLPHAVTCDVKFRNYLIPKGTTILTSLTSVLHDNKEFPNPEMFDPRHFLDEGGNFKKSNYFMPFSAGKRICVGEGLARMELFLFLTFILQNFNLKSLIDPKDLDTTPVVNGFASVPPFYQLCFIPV
# Chain of Cytochrome P450 1A2 (Homo sapiens) (P05177 whole entry, looked up): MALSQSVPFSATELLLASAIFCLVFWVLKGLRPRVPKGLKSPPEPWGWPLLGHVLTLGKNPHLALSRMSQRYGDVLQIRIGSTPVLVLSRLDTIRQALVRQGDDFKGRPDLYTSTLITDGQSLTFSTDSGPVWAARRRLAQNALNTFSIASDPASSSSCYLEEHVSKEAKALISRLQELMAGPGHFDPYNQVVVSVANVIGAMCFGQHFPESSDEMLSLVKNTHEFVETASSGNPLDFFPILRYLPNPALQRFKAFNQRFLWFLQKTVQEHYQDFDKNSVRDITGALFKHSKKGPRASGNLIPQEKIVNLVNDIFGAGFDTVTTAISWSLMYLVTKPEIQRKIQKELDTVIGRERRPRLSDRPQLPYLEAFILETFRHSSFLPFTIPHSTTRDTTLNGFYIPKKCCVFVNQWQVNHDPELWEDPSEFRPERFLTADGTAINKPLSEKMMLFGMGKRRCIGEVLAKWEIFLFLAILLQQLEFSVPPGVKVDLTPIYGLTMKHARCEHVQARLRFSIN
structure (smiles),measurement,setting,value
O=C(CCN1CCN2CCCC2C1)N1c2ccccc2Sc2ccc(Cl)cc21 (stereo not drawn),"activity change, negative = inhibition",[1],11.9% [at 23.6 µM] (inactive)
same,"activity change, negative = inhibition",[2],-23.8% [at 23.6 µM] (inactive)
CC[C@@H]1C[C@H](N(Cc2cc(C(F)(F)F)cc(C(F)(F)F)c2)C(C)=O)c2cc(C(F)(F)F)ccc2N1C(=O)OC(C)C,Potency,[3],inactive
same,Potency,[4],inactive
same,Potency,[5],0.894 µM (active)
COC(Cc1ccccc1)OC,Potency,[3],inactive
same,Potency,[2],inactive
same,Potency,[4],inactive
FC(F)(F)C(F)(F)C(F)(F)C(F)(F)C(F)(F)C(F)(F)CCI,Potency,[3],inactive
same,Potency,[2],inactive
same,Potency,[4],inactive
same,Potency,[5],inactive
O=C(Cl)c1c(Cl)cccc1Cl,Potency,[3],36 µM (active)
same,Potency,[2],inactive
same,Potency,[4],inactive
same,Potency,[5],inactive
OC(CCN1CCCCC1)(c1ccccc1)C1CCCCC1 (stereo not drawn),Potency,[1],inactive
same,Potency,[2],inactive
O=C1c2cccc(O)c2C(=O)c2c(O)cc(CO)cc21,Potency,[3],inactive
same,Potency,[2],8.94 µM (active)
same,Potency,[4],inactive
same,Potency,[5],inactive
CCCCCCCCCC=O,Potency,[3],inactive
same,Potency,[4],inactive
same,Potency,[5],inactive
CC[C@]12CCCN3CCc4c(n(c5ccccc45)C(=O)C1)[C@@H]32,Potency,[3],4.9 µM (active)
same,Potency,[2],inactive
same,Potency,[4],1.69 µM (active)
CC(=O)Nc1ccc(/C=N/NC(N)=S)cc1,Potency,[1],inactive
same,Potency,[2],inactive
same,Potency,[4],inactive
CCCCC(CC)(CO)CO,Potency,[3],56.4 µM (active)
same,Potency,[2],inactive
same,Potency,[4],inactive
same,Potency,[5],inactive
COc1ccc(C(C)=O)cc1,Potency,[3],inactive
same,Potency,[2],29.1 µM (active)
same,Potency,[4],inactive
same,Potency,[5],inactive
CCCCCCCCN(C)C,Potency,[3],inactive
same,Potency,[2],inactive
same,Potency,[4],inactive
CC1(C)CCC(C)(C)c2cc(NC(=O)c3ccc(C(=O)O)cc3)ccc21,Potency,[3],inactive
same,Potency,[2],inactive
same,Potency,[4],inactive
C[Si](C)O[Si](C)(C)O[Si](C)(C)O[Si](C)C,Potency,[3],inactive
same,Potency,[2],inactive
same,Potency,[4],inactive
SC1CCCC1,Potency,[1],inactive
same,Potency,[2],inactive
same,Potency,[4],inactive
CC(=O)OCCc1ccccc1,Potency,[3],inactive
same,Potency,[2],inactive
same,Potency,[4],inactive
CC(C)c1ccccc1C(C)C,Potency,[1],39.9 µM (active)
same,Potency,[2],35.6 µM (active)
same,Potency,[4],inactive
same,Potency,[5],22.5 µM (active)
O=c1c2ccccc2nnn1CCl,Potency,[1],71 µM (active)
same,Potency,[2],inactive
same,Potency,[4],inactive
same,Potency,[5],11.2 µM (active)
O=C(NS(=O)(=O)/C=C/c1cccs1)c1ccc(F)cc1Br,Potency,[1],7.1 µM (active)
same,Potency,[2],inactive
same,Potency,[4],inactive
same,Potency,[5],inactive
CCc1nn(C2CCCCC2)c2cc(C3(C#N)CCC(C(=O)O)CC3)ccc12 (stereo not drawn),Potency,[1],20 µM (active)
same,Potency,[2],inactive
same,Potency,[4],inactive
COCCO,Potency,[1],inactive
same,Potency,[2],inactive
same,Potency,[4],inactive
same,Potency,[5],inactive
Cc1cc(C)c(S(=O)(=O)O)cc1N=Nc1cc(S(=O)(=O)O)c2ccccc2c1O,Potency,[1],63.3 µM (active)
same,Potency,[4],inactive
same,Potency,[5],inactive
COc1cc(C(C)(C)C)c(O)c(C(C)(C)C)c1,Potency,[1],22.4 µM (active)
same,Potency,[2],39.9 µM (active)
same,Potency,[5],35.6 µM (active)
C=C(C)C(=O)OCCOc1ccccc1,Potency,[1],35.6 µM (active)
same,Potency,[2],25.2 µM (active)
same,Potency,[4],inactive
same,Potency,[5],inactive
CN(C)CC[C@@H](c1ccc(Br)cc1)c1ccccn1,Potency,[1],inactive
same,Potency,[2],24.5 µM (active)
same,Potency,[4],inactive
CC(=O)/C=C/C1C(C)=CCCC1(C)C (stereo not drawn),Potency,[1],inactive
same,Potency,[2],inactive
same,Potency,[4],inactive
same,Potency,[5],inactive
CCC(C)N(C)C(=O)c1cc2ccccc2c(-c2ccccc2Cl)n1 (stereo not drawn),Potency,[1],20.5 µM (active)
same,Potency,[2],inactive
same,Potency,[4],inactive
CCOC(=S)SSC(=S)OCC,Potency,[1],17.8 µM (active)
same,Potency,[4],inactive
Cn1sccc1=O,Potency,[1],31.7 µM (active) and 35.6 µM (active)
same,Potency,[2],35.6 µM (active) and 31.7 µM (active)
same,Potency,[4],inactive
same,Potency,[5],inactive
CC1CCc2cc(F)cc3c(=O)c(C(=O)O)cn1c23 (stereo not drawn),Potency,[1],inactive
same,Potency,[2],inactive
same,Potency,[4],inactive
CCCCOC(O)CC (stereo not drawn),Potency,[1],inactive
same,Potency,[2],inactive
same,Potency,[4],inactive
same,Potency,[5],inactive
C[C@@H](C1=C(CCN(C)C)Cc2ccccc21)c1ccccn1,Potency,[1],inactive
same,Potency,[2],inactive
same,Potency,[4],19 µM (active)
same,Potency,[5],inactive
O=c1[nH]cnc2ccccc12,Potency,[1],inactive
same,Potency,[4],inactive
same,Potency,[5],inactive
O=CNc1ccccc1,Potency,[1],inactive
same,Potency,[4],inactive
same,Potency,[5],inactive
Cc1ncsc1CCO,Potency,[1],inactive
same,Potency,[2],inactive
same,Potency,[4],inactive
same,Potency,[5],inactive
CCCCCOC(=O)COc1cc(N2C(=O)C3=C(CCCC3)C2=O)c(F)cc1Cl,Potency,[1],5.64 µM (active)
same,Potency,[2],31.7 µM (active)
same,Potency,[5],6.33 µM (active)
COc1ccc(OC)c(OC)c1,Potency,[1],22.4 µM (active)
same,Potency,[2],39.9 µM (active)
same,Potency,[4],inactive
Oc1ccc(O)c2c(O)cccc12,Potency,[1],inactive
same,Potency,[2],39.6 µM (active)
same,Potency,[4],inactive
same,Potency,[5],inactive
CC(C)(C)C(=O)OCOP(=O)(COCCn1cnc2c(N)ncnc21)OCOC(=O)C(C)(C)C,Potency,[1],inactive
same,Potency,[2],inactive
same,Potency,[4],inactive
